This note sets out measurements from PubChem BioAssay (EPA / NIEHS).

Test [1] deals with human Serotonin, 5-Hydroxytryptamine Receptor 3 (5HT3), HTR3A (gene 3359) (UniProt P46098). Description: NVS_LGIC_h5HT3: NovaScreen (NVS) Ligand-Gated Ion Channel Assay for human Serotonin, 5-Hydroxytryptamine Receptor 3 (5HT3) (AID 2283325). Put shortly:
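Radioligand displacement binding to human 5-HT3 from HEK293 membranes, read by filter-based scintillation counting after 1 h. Screen at 25 uM in duplicate; chemicals passing threshold were retested in concentration-response up to 50 uM.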

Test [2] addresses rat Neonicotinoid receptor (NNR), Chrna7 (gene 25302) (UniProt Q05941). The test is described as follows: NVS_LGIC_rNNR_BungSens: NovaScreen (NVS) Ligand-Gated Ion Channel Assay for rat Neonicotinoid receptor (NNR) (AID 2283315). An outline of the steps:
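Radioligand displacement binding on rat cortical membranes, 2.5 h incubation, filtration and scintillation counting. Loss of specific binding fitted relative to DMSO.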

Test [3] addresses rat Histamine Receptor (H3), Hrh3 (gene 85268) (UniProt Q9QYN8). The test is described as follows: NVS_GPCR_rH3: NovaScreen (NVS) G Protein-Coupled Receptor Assay for rat Histamine Receptor (H3) (AID 2283303). Put shortly:
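Rat forebrain membranes incubated 1 h with compound; radioligand displacement measured by filter-based scintillation counting. Single-concentration duplicates at 25 µM, then concentration-response up to 50 µM, relative to DMSO.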

Test [4] addresses Metabotropic glutamate receptor 1 (Rattus norvegicus) (UniProt P23385). Description: NVS_GPCR_rmMGluR1: NovaScreen (NVS) G Protein-Coupled Receptor Assay for rat Glutamate Metabotropic Receptor 1 (MGluR1) (AID 2283305). Put shortly:
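Rat cerebellum membrane preparation, radioligand displacement binding read by filter-based scintillation counting 1 hour after dosing. Initial duplicate single-point screen at 25 uM, then concentration-response up to 50 uM; loss of signal versus DMSO baseline scored.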

A further test has as its target Adra2b (gene 24174) (UniProt P19328). Description: NVS_GPCR_rmAdra2B: NovaScreen (NVS) G Protein-Coupled Receptor Assay for hybird cells Adrenergic, Alpha 2B Receptor (Adra2B) (AID 2283306). An outline of the steps: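 Radioligand filter-binding assay on membrane proteins from neuroglioma/blastoma hybrid cells (rodent), 1 h after dosing; scintillation counting, loss of signal vs DMSO. Primary screen in duplicate at 25 uM, actives then run in concentration series.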

Test [5] concerns the target rat Glutamate Metabotropic Receptor 5 (MGluR5), Grm5 (gene 24418) (UniProt P31424). The test is described as follows: NVS_GPCR_rmMGluR5: NovaScreen (NVS) G Protein-Coupled Receptor Assay for rat Glutamate Metabotropic Receptor 5 (MGluR5) (AID 2283307). An outline of the steps:
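Rat whole-brain membrane preparation; filter-based radioligand binding read by scintillation counting, 1.5 h after dosing. Single-point screen at 25 uM in duplicate; hits over threshold (e.g. 30% inhibition) retested in concentration-response up to 50 uM; loss of signal vs DMSO.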

In test [6] the target is rat Neurokinin-3 Receptor (NK3), Tacr3 (gene 24808) (UniProt P16177). Description: NVS_GPCR_rNK3: NovaScreen (NVS) G Protein-Coupled Receptor Assay for rat Neurokinin-3 Receptor (NK3) (AID 2283310). Put shortly: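 Rat cortical membranes; radioligand binding with filtration and scintillation counting, 2 h after dosing. Primary screen in duplicate at 25 uM, then concentration-response up to 50 uM; loss of binding signal relative to DMSO.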
Chain of rat Neurokinin-3 Receptor (NK3), Tacr3 (gene 24808) (P16177 whole entry, looked up): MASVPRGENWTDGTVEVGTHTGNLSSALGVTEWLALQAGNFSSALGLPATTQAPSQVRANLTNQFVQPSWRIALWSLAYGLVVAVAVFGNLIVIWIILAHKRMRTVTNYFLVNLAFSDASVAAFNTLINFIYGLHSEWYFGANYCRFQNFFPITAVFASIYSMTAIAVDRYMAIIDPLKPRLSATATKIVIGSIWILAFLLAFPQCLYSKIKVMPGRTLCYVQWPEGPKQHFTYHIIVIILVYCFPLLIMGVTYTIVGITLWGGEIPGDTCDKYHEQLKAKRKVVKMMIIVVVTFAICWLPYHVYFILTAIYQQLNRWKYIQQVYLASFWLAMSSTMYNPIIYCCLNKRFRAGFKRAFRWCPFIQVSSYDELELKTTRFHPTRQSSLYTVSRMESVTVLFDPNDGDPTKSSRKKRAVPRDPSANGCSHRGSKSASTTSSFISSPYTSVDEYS

The target of test [7] is rat Opioid Receptor, Non-selective Sodium (Na+) Binding, Oprm1 (gene 25601) (UniProt P33535). The test is described as follows: NVS_GPCR_rOpiate_NonSelectiveNa: NovaScreen (NVS) G Protein-Coupled Receptor Assay for rat Opioid Receptor, Non-selective Sodium (Na+) Binding (AID 2283311). An outline of the steps:
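Rat forebrain membranes, radioligand displacement with filter scintillation counting, 1.5 h incubation. Screened in duplicate at 25 µM; hits then run in concentration-response up to 50 µM; loss of binding fitted versus DMSO.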

In test [8] the target is rat Somatostatin Receptor (SST), Sstr1 (gene 25033) (UniProt P28646). Description: NVS_GPCR_rSST: NovaScreen (NVS) G Protein-Coupled Receptor Assay for rat Somatostatin Receptor (SST) (AID 2283314). Put shortly:
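Rat forebrain membranes; radioligand displacement read by filter-based scintillation counting 1 h after dosing. Primary screen in duplicate at 25 uM. Actives (e.g., 30% inhibition) were rerun as concentration-response to 50 uM max and fitted against DMSO.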

Test [9] has as its target rat Opioid Receptor, Non-selective Binding, Oprm1 (gene 25601) (UniProt P33535). The test is described as follows: NVS_GPCR_rOpiate_NonSelective: NovaScreen (NVS) G Protein-Coupled Receptor Assay for rat Opioid Receptor, Non-selective Binding (AID 2283318). Put shortly:
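Rat forebrain membranes, cell-free radioligand binding with filter-based scintillation counting, read 1.5 h after dosing. Primary screen in duplicate at 25 uM; actives retested in concentration series. Loss of signal versus DMSO baseline scored.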

The nature of test [10]: NVS_IC_rCaDHPRCh_L: NovaScreen (NVS) Ion Channel Assay for rat Calcium Channel, Type L, Dihydropyridine Site (CaDHPRCh_L) (AID 2283320). An outline of the steps: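 Radioligand binding to dihydropyridine site on rat cortical membranes, filter-based scintillation counting, 1 h after dosing. Screened in duplicate at 25 uM; actives rerun in concentration-response up to 50 uM. Loss of signal versus DMSO baseline.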

For test [11], the target named is rat Glutamate, AMPA Site (AMPA), Gria1 (gene 50592) (UniProt P19490). The test is described as follows: NVS_LGIC_rAMPA: NovaScreen (NVS) Ligand-Gated Ion Channel Assay for rat Glutamate, AMPA Site (AMPA) (AID 2283324). An outline of the steps:
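Rat forebrain membranes; radioligand binding read 1 h after dosing by filtration and scintillation counting. Duplicate single-point screen at 25 uM, then concentration-response to 50 uM for threshold hits (e.g. 30% inhibition); loss of signal vs DMSO.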

Test [12] deals with rat Neurokinin-1 Receptor (NK1), Tacr1 (gene 24807) (UniProt P14600). Description: NVS_GPCR_rNK1: NovaScreen (NVS) G Protein-Coupled Receptor Assay for rat Neurokinin-1 Receptor (NK1) (AID 2283309). Put shortly: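 Rat submaxillary gland membranes; radioligand displacement read by filter-based scintillation counting after 1 h. Primary screen in duplicate at 25 uM; actives retested in concentration series; loss of binding fitted versus DMSO.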
Chain of rat Neurokinin-1 Receptor (NK1), Tacr1 (gene 24807) (P14600 whole entry, looked up): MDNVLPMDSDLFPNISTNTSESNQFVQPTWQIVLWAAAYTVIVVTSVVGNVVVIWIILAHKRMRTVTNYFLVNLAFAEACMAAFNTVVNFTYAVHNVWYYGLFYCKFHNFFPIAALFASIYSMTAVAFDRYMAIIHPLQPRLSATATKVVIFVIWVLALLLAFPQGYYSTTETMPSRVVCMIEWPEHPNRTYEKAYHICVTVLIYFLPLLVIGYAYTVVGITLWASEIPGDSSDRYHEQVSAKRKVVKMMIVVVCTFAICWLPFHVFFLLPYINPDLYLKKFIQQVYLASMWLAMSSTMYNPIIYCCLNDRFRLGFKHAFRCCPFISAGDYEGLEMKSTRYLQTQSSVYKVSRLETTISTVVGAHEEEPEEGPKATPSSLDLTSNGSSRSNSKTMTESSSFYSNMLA

Test [13] concerns the target rat Vasopressin 1 Receptor (V1), Avpr1a (gene 25107) (UniProt P30560). The test is described as follows: NVS_GPCR_rV1: NovaScreen (NVS) G Protein-Coupled Receptor Assay for rat Vasopressin 1 Receptor (V1) (AID 2283316). Put shortly:
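Radioligand binding on rat liver membranes, 1.5 h incubation, filter-based scintillation counting. Single 25 uM screen in duplicate; chemicals meeting threshold (e.g. 30% inhibition) run in concentration-response up to 50 uM.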

Test [14] deals with Sodium channel protein type 1 subunit alpha (Rattus norvegicus) (UniProt P04774). The test is described as follows: NVS_IC_rNaCh_site2: NovaScreen (NVS) Ion Channel Assay for rat Sodium Channel, Site 2 (NaCh) (AID 2283322).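 Further: hit means loss of radioligand binding signal relative to DMSO so AC50 marks displacement.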 Put shortly:
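Membranes: rat forebrain. Format: competitive radioligand displacement, filter separation, scintillation readout, 1 h exposure. Primary screen in duplicate at 25 uM; actives retested in concentration series.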

Test [15] has as its target bovine Gamma-Aminobutyric Acid Type A Receptor BDZ, alpha 1 site (GABARa1), GABRA1 (gene 780973) (UniProt P08219). The test is described as follows: NVS_LGIC_bGABARa1: NovaScreen (NVS) Ligand-Gated Ion Channel Assay for bovine Gamma-Aminobutyric Acid Type A Receptor BDZ, alpha 1 site (GABARa1) (AID 2283321). An outline of the steps: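 Radioligand competition binding on bovine cortical membranes, 0.75 h, filter-based scintillation counting. Primary single concentration 25 uM in duplicate; actives rerun in concentration-response to 50 uM max. Loss of signal fitted versus DMSO.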

Test [16] has as its target Voltage-dependent N-type calcium channel subunit alpha-1B (Rattus norvegicus) (UniProt Q02294). Description: NVS_IC_rCaChN: NovaScreen (NVS) Ion Channel Assay for rat Calcium Channel, Type N (CaChN) (AID 2283317).
Test [17] has as its target human Neonicotinoid receptor (NNR), CHRNA2 (gene 1135) (UniProt Q15822). The test is described as follows: NVS_LGIC_hNNR_NBungSens: NovaScreen (NVS) Ligand-Gated Ion Channel Assay for human Neonicotinoid receptor (NNR) (AID 2283313). Put shortly: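 Radioligand displacement on human neuroblastoma membranes, 2 h, filter-based scintillation counting. Primary screen in duplicate at 25 uM; chemicals passing threshold (e.g. 30% inhibition) run singleton concentration-response to 50 uM; loss of binding fitted versus DMSO.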

Test [18] concerns the target rat Neurotensin Receptor (NTS), Ntsr1 (gene 366274) (UniProt P20789). Description: NVS_GPCR_rNTS: NovaScreen (NVS) G Protein-Coupled Receptor Assay for rat Neurotensin Receptor (NTS) (AID 2283308). Put shortly:
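Rat forebrain membranes; radioligand binding with competitive displacement, read by filter-based scintillation counting 1 h after dosing. Primary screen in duplicate at 25 uM; actives (e.g., 30% inhibition) rerun in concentration-response up to 50 uM, loss-of-signal versus DMSO.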

The test system of the next test is NCBI gene 24521. The test is described as follows: NVS_IC_rKATPCh: NovaScreen (NVS) Ion Channel Assay for rat Potassium Channel, ATP-Sensitive (KATPCh) (AID 2283319). An outline of the steps: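 Rat cortical membranes; radioligand binding at ATP-sensitive K channel site, filter-based scintillation counting 2 h after dosing. Single-point duplicate screen at 25 uM, hits rerun in concentration-response up to 50 uM; loss of signal versus DMSO.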

Structures are written as SMILES. Results filed as inconclusive are left out. Activity calls are given as the source filed them. How the source made its calls: active means hit-call score of the fitted dose curve at least 0.9, where 1 is the maximum; inconclusive means response in the unintended direction; inactive means score below 0.9.

Chain of rat Neonicotinoid receptor (NNR), Chrna7 (gene 25302) (Q05941 whole entry, looked up): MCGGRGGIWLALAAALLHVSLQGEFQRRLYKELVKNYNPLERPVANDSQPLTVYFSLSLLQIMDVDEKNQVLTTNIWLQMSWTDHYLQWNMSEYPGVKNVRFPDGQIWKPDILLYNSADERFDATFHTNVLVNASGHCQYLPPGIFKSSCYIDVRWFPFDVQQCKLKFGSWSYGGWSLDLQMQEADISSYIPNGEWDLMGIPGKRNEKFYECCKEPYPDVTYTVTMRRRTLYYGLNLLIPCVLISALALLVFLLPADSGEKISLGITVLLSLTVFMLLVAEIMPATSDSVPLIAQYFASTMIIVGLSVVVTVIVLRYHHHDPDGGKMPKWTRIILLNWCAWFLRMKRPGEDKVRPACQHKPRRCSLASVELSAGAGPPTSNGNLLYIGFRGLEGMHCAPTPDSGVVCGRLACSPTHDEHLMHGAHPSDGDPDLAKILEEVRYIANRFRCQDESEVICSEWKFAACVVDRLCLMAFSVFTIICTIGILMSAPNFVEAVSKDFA
Chain of rat Opioid Receptor, Non-selective Binding, Oprm1 (gene 25601) (P33535 whole entry, looked up): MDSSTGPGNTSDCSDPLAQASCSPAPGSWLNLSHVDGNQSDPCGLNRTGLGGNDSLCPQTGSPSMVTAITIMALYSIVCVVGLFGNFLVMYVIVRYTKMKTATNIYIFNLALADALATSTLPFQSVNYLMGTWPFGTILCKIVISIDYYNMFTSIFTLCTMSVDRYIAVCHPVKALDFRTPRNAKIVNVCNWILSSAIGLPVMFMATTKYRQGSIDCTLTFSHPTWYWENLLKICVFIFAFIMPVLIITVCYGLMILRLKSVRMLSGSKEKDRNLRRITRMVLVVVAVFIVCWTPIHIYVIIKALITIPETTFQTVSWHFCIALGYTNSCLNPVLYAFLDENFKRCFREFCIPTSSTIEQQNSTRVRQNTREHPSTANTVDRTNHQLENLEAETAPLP
Chain of Adra2b (gene 24174) (P19328 whole entry, looked up): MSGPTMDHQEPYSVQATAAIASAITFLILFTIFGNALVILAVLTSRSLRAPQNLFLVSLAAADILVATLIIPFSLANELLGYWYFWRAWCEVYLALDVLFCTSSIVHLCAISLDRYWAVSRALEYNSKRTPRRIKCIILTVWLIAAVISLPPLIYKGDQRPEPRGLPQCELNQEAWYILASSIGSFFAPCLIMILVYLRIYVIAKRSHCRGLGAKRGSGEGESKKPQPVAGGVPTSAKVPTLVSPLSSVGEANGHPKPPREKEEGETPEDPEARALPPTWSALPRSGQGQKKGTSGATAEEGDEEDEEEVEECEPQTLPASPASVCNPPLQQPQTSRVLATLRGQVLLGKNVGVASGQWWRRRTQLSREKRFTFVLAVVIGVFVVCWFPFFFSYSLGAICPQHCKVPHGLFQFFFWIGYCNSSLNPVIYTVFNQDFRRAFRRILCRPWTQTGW
Chain of rat Somatostatin Receptor (SST), Sstr1 (gene 25033) (P28646 whole entry, looked up): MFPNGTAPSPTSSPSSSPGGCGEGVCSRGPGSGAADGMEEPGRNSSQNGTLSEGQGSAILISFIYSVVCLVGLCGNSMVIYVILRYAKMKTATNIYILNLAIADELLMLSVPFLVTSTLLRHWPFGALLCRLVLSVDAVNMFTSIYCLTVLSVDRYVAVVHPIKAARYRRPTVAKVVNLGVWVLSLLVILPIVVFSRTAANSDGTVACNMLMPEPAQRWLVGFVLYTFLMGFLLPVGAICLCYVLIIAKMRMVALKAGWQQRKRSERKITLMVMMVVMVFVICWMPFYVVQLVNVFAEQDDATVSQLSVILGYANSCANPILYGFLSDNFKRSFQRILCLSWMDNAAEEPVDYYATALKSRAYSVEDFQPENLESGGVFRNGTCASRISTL
Chain of rat Glutamate, AMPA Site (AMPA), Gria1 (gene 50592) (P19490 whole entry, looked up): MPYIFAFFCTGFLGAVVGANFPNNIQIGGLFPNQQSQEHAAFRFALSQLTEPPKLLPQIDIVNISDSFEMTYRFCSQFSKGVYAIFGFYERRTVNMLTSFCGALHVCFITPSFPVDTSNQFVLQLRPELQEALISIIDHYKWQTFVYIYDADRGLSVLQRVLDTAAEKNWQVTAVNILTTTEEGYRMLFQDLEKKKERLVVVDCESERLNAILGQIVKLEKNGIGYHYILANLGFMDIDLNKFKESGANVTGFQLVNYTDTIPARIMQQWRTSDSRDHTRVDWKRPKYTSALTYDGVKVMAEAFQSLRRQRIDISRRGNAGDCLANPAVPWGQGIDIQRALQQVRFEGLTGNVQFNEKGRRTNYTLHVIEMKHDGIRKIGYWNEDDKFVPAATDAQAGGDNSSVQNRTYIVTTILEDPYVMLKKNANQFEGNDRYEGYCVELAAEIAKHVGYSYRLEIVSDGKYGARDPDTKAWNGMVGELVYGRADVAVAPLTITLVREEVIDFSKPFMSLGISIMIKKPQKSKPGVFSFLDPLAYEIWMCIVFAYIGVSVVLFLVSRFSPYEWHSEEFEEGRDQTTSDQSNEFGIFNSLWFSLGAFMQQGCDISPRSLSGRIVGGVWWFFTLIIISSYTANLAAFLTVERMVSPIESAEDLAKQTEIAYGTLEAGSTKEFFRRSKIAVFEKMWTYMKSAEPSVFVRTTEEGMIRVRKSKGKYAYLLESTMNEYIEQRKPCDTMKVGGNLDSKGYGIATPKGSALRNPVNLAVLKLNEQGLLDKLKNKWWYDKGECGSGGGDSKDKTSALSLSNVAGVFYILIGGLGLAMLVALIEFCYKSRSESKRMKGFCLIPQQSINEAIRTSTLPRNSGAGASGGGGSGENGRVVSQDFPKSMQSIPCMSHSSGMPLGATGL
Chain of rat Opioid Receptor, Non-selective Sodium (Na+) Binding, Oprm1 (gene 25601) (P33535 whole entry, looked up): as the sequence (P33535 whole entry, looked up) above
Chain of Metabotropic glutamate receptor 1 (Rattus norvegicus) (P23385 whole entry, looked up): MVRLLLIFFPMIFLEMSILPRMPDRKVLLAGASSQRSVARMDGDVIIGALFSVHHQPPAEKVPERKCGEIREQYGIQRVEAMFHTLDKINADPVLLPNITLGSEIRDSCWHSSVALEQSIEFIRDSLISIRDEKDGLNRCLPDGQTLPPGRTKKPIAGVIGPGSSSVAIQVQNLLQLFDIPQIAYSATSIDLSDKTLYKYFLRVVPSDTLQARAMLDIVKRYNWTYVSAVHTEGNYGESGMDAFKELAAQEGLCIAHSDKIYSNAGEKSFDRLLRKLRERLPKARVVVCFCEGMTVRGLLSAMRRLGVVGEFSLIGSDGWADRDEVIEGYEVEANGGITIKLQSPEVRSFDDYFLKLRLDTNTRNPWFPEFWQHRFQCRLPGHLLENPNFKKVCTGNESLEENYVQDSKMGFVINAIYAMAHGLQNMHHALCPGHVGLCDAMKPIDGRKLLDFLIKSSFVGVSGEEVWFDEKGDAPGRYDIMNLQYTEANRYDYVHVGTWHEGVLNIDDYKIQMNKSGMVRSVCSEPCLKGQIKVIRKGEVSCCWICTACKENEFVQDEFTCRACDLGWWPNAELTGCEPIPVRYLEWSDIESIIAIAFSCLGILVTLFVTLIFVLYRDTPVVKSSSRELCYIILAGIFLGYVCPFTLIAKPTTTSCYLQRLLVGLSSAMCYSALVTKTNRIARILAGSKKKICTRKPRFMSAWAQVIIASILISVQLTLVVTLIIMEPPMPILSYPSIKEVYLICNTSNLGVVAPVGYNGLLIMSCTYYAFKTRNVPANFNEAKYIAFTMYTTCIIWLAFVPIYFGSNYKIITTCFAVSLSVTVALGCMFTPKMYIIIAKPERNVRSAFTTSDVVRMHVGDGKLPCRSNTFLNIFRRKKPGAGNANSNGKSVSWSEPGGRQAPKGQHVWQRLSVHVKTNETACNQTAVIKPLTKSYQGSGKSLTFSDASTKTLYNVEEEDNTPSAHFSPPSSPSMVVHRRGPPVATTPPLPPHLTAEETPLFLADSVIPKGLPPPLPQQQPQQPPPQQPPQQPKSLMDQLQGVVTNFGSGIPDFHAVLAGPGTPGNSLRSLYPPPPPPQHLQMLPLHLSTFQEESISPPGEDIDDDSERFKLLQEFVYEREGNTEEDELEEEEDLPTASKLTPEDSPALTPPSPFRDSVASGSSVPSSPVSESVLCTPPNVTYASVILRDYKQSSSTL

With `O=C(O)C(F)(F)C(F)(F)C(F)(F)C(F)(F)C(F)(F)C(F)(F)C(F)(F)C(F)(F)C(F)(F)C(F)(F)F`, the compound was called inactive in test [1].

In the case of `COc1cc2c(cc1OC)[C@@]13CCN4CC5=CCO[C@H]6CC(=O)N2[C@H]1[C@H]6[C@H]5C[C@H]43`, the AC50 – broadly, the concentration giving half of the maximal activity seen – in test [2] was 25 µM (active).

As to `CC(=O)[O][Hg][c]1ccccc1`, the AC50 in test [3] is 40.2 µM (active); in [4], 10.8 µM (active); with Adra2b (gene 24174), 11.9 µM (active); in test [6], 16.8 µM (active); in [7], 30 µM (active); in test [8] it was 5.92 µM (active). Besides, the AC50 was 31.9 µM (active) in test [9], 40.5 µM (active) in test [10] and 9.18 µM (active) in test [11]. Also, in test [5], the compound was classed as inactive.

Take `C[C@@H]1C[C@@H]([C@H](O)CC2CC(=O)NC(=O)C2)C(=O)[C@@H](C)C1`: the call in test [12] and in [2] was inactive.

Consider `Cc1ccccc1N`, for which the AC50 in test [8] is 10.8 µM (active).

Take `O=C(O)C(F)(F)C(F)(F)C(F)(F)C(F)(F)C(F)(F)C(F)(F)F`: the AC50 in test [13] is 39.2 µM (active).

Turning to `NC(=S)Nc1ccccc1`, in test [14], the AC50 was 0.569 µM (active).

Turning to `CCCCCCCCC(=O)NCc1ccc(O)c(OC)c1`, the AC50 in test [14] was 1.55 µM (active).

As for `CCNc1nc(NC(C)(C)C)nc(SC)n1`, the AC50 in test [14] is 12.1 µM (active).

Regarding `Cn1sc(Cl)cc1=O`, the outcome in test [15] was inactive.

As for `Oc1cccc2cccnc12`, the result in test [10] was inactive.

`COc1cc(-c2ccc(N)c(OC)c2)ccc1N`: the AC50 in the test with Adra2b (gene 24174) is 15.5 µM (active).

In the case of `N#CCc1ccc(Cl)cc1`, the outcome in test [14] was inactive.

Regarding `CC(C)(C)CC(C)(C)c1ccc(O)cc1`, the outcome in test [14] was inactive.

As to `O=C(Cl)c1ccc(Cl)cc1`, the compound was classed as inactive in test [14].

Take `CCSC(C)CC1CC(=O)C(C(CC)=NOC/C=C/Cl)=C(O)C1` (stereo unspecified): the result in test [14] was inactive.

With `O=C(O)C(Cl)(Cl)Cl`, the AC50 in [13] was 1.6 µM (active).

With `O=c1[nH]c(=O)[nH]c(=O)[nH]1`, the outcome in test [16] and in test [9] was inactive.

As for `CCN1CCC2(CC1)COc1cc3c(cc12)N(C(=O)c1ccc(-c2ccc(-c4nnc(C)o4)cc2C)cc1)CC3`, the AC50 with Adra2b (gene 24174) is 10.1 µM (active); in [12] it was 10.7 µM (active); in [17] it was 5.41 µM (active); in [2], 21.2 µM (active); in test [10], 4.93 µM (active); in test [14], 3.44 µM (active). The result in test [9] was inactive.

Take `C=C(C)C(=O)[O][Sn]([CH2]CCC)([CH2]CCC)[CH2]CCC`: the AC50 was 25 µM (active) in test [3]; 4.13 µM (active) in [4]; 3.08 µM (active) in the test with Adra2b (gene 24174); 18.1 µM (active) in [5]; 1.4 µM (active) in [6]; 8.6 µM (active) in test [7]. The AC50 in test [8] is 12.8 µM (active); in [9] it was 4.13 µM (active); in test [10] it was 12.3 µM (active); in [14], 25 µM (active); in test [11], 25 µM (active). Moreover, the compound was classed as inactive (in test [18]; with NCBI gene 24521).

On to `CCC(=O)C(CC(C)N(C)C)(c1ccccc1)c1ccccc1` (stereo unspecified), for which the AC50 with Adra2b (gene 24174) was 6.79 µM (active); in test [14] it was 1.97 µM (active).
